# Experimental data reported in the supplement of paper PMC6555819.
# Experiments:
# Assay in all cases: PBM binding z-score (relative to random genomic background probes); higher = stronger binding; sequences stand for … in GC…GCGATTGACAGCGTAGAATGAAGG
# [1] = system: FXR:RXRa (NR concentration 270 nM, RXRa partner concentration 90 nM)
# How it was run: (§1)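 Ligand-free nuclear receptor dimers were bound for 1 h to custom Agilent 4×180K protein-binding microarrays. Detection used antibodies against each partner (one per run). Binding z-scores rest on regression-normalized fluorescence, with random background probes as the reference.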
# [2] = system: LXRa:RXRa (NR concentration 270 nM, RXRa partner concentration 90 nM)
# How it was run: as §1
# [3] = system: LXRa homodimer (NR concentration 270 nM)
# How it was run: as §1
# [4] = system: LXRb:RXRa (NR concentration 270 nM, RXRa partner concentration 90 nM)
# How it was run: as §1
# [5] = system: LXRb homodimer (NR concentration 270 nM)
# How it was run: as §1
# [6] = system: PPARa:RXRa (NR concentration 270 nM, RXRa partner concentration 90 nM)
# How it was run: as §1
# [7] = system: PPARg:RXRa (NR concentration 180 nM, RXRa partner concentration 90 nM)
# How it was run: as §1
# [8] = system: PPARg:RXRa 270nM:90nM, anti-RXR (NR concentration 270 nM, RXRa partner concentration 90 nM)
# How it was run: as §1
# [9] = system: PPARg:RXRa 30nM:10nM, anti-RXR (NR concentration 30 nM, RXRa partner concentration 10 nM)
# How it was run: as §1
# [10] = system: PPARg:RXRa 90nM:30nM, anti-RXR (NR concentration 90 nM, RXRa partner concentration 30 nM)
# How it was run: as §1
# [11] = system: PPARg:RXRa DBDmut IVT, anti-RXR (DBD mutation: RXRa K156A/R161A, NR concentration 270 nM, RXRa partner concentration 90 nM)
# How it was run: as §1
# [12] = system: PPARg:RXRa IVT, anti-PPARg (NR concentration 270 nM, RXRa partner concentration 90 nM)
# How it was run: as §1
# [13] = system: PPARg DBDmut:RXRa IVT, anti-PPARg (DBD mutation: PPARg1 K132A/R137A, NR concentration 270 nM, RXRa partner concentration 90 nM)
# How it was run: as §1
# [14] = system: PPARg DBDmut IVT, anti-PPARg (DBD mutation: PPARg1 K132A/R137A, NR concentration 270 nM)
# How it was run: as §1
# [15] = system: PPARg homodimer (NR concentration 180 nM)
# How it was run: as §1
# [16] = system: PXR:RXRa (NR concentration 270 nM, RXRa partner concentration 90 nM)
# How it was run: as §1
# [17] = system: PXR homodimer (NR concentration 270 nM)
# How it was run: as §1
# [18] = system: RARa:RXR (NR concentration 270 nM, RXRa partner concentration 90 nM)
# How it was run: as §1
# [19] = system: RARa homodimer (NR concentration 270 nM)
# How it was run: as §1
# [20] = system: RARb:RXRa (NR concentration 270 nM, RXRa partner concentration 90 nM)
# How it was run: as §1
Sequence,PBM binding z-score [1],PBM binding z-score [2],PBM binding z-score [3],PBM binding z-score [4],PBM binding z-score [5],PBM binding z-score [6],PBM binding z-score [7],PBM binding z-score [8],PBM binding z-score [9],PBM binding z-score [10],PBM binding z-score [11],PBM binding z-score [12],PBM binding z-score [13],PBM binding z-score [14],PBM binding z-score [15],PBM binding z-score [16],PBM binding z-score [17],PBM binding z-score [18],PBM binding z-score [19],PBM binding z-score [20]
CCGACTGGGGCATAATGTTACCATAAGCCAGCCC,-0.414,-0.333,-0.335,-0.186,-0.735,0.127,1.15,1.01,-0.289,0.632,2.47,2.12,-0.872,-0.687,0.105,-0.537,-0.468,-0.283,-0.0507,0.133
TCATATAGGTAAACAGGTGAATGTCCGTAAGTTA,0.832,1.18,1.02,0.963,0.0472,2.02,2.31,3.18,3.86,3.58,4.88,4.45,1.34,1.04,1.16,0.702,0.0773,1.09,0.858,0.708
CAAACTACGTCACAGAGGTCAAAGTCCGTGCGTA,4.81,5.44,5.72,5.02,1.87,5.12,3.52,4.59,1.9,3.91,0.625,2.48,1.33,0.372,2.66,5.74,2.1,5.74,1.25,3.98
GCTGCTAGGTCTACTGATGGTCAGCTAAAGCTCG,-0.686,-0.0634,-0.277,-0.896,-0.887,-0.691,-0.539,-0.623,-0.649,-0.834,0.214,-0.311,-1.02,-1.38,-1.15,-0.901,-1.2,-0.701,-0.754,-0.132
TCTATTAGTTGGTTAGGGCAACCGAAACAGCGGA,0.675,0.576,0.522,0.534,1.35,0.448,-0.169,1.55,3.59,2.57,1.47,0.862,1.18,0.941,0.798,0.158,0.345,0.342,1.17,0.848
CGTCCAAGGGCAAAGGTCAGTGAAGAGATGACGG,4.46,4.17,0.705,3.56,-0.199,5.39,8.11,7.1,5.37,7.34,1.01,4.07,-0.495,-0.877,1.99,4.76,0.541,6.49,0.911,4.78
AGTCAAAGTTCATCTAGGGAACGTAAGATATGCT,6.67,5.95,4.72,3.68,1.64,4.69,6.38,6.34,3.44,5.6,0.178,2.78,1.05,1.04,1.73,4.88,4.28,3.41,1.1,4.92
TAATATAGGTAATACAGGTGAAAGTCGGCATCTA,0.455,1.04,0.599,0.603,0.797,2.57,3.18,3,2,2.17,5.72,5.56,2.44,1.91,1.32,0.362,0.607,0.476,1.83,0.621
ACGTACGGGTCAACGAGGTTATAGCACGCGTATA,7,4.84,0.327,4.27,0.00154,5.95,5.01,4.94,1.55,3.46,1.33,2.92,0.48,0.418,1.72,5.2,2.83,5.19,0.777,4.28
CTCGAAAGGTCGGTCGAGGTGAGTATACGGATAA,2.43,1.82,-0.49,1.29,-0.496,2.75,0.678,1.5,0.401,0.892,0.299,1.21,0.0612,-0.418,0.551,3.08,-0.312,2.59,-0.801,3.2
ATATGTAGGTTAGCTGGGGTCATTCTGACTAGGC,4.61,5.75,3.4,4.86,1.32,5.07,5.36,5.24,2.82,4.48,7.04,6.37,3.34,2.13,2.71,6.41,3.72,5.57,1.37,2.88
AGTCAAAGTTCAGGACGAGGTAACCTAAAGCACG,4.17,3.71,1.24,1.96,0.245,3.49,4.24,4.79,2.04,3.75,-0.128,2.2,0.0369,0.548,2.47,2.74,1.53,2.96,0.958,4.23
ACTAGCAGGCCAAGTCTGGGTCACTCAAACAAAG,0.226,0.263,0.0484,0.796,-1.12,2.38,0.901,1.28,0.18,0.56,2.25,3.03,-0.209,-0.38,0.811,0.664,-0.106,1.59,-0.573,1.75
CAAACTAGGTCACCGCAAGGTCAAAGTCCGCATG,6.27,5.91,5.31,5.42,1.37,6.06,9.19,7.84,5.73,7.81,8.65,8.87,6.76,3.92,8.41,6.08,2.22,6.85,2.14,5
GTACCTAGGTGAATAGGTCGTTGATGAGTAGGCG,0.327,0.577,-0.19,0.185,-0.886,1.93,1.83,2.16,0.782,1.89,2.96,3.55,-0.531,-0.303,0.221,0.327,-0.195,1.03,0.134,1.15
